BRCA1 expr act – activators of BRCA1 expression. MCF7-BRCA1-FFLuc reporter, luminescence, 48 h; response scale: scaled: vehicle 0%, 10 µM genistein 100%. Potency, µM (highest dose often 46.1 µM), for inactives: at the top dose activation, usual class: activators. hit rate 1.1% among 380,000; also: potency is read from the fitted curve at half-maximal effect; nearly all actives have a fitted effect of over 80% in size
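48 h compound treatment of MCF7-BRCA1-FFLuc cells (phenol-red free MEM, 37 °C), then 15 min with luciferase substrate and luminescence imaging.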
RXFP1 agonist – agonists of human relaxin receptor RXFP1; HEK293T-RXFP1 cAMP TR-FRET, 30 min; response scale: percent of porcine relaxin response, buffer zero; Potency, µM (series often up to 57.5 µM), without a hit: at the highest dose activation, hits mostly activators; hit rate 0.3% among 370,000; AID 2676; also: potency is read from the fitted curve at half-maximal effect; % is scaled to controls: 0 for no effect and ±100 for the full control effect; nearly all actives have a fitted effect of over 60% in size
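Agonist response is measured as cAMP accumulation in an RXFP1-transfected HEK293T line under PDE4 inhibition. Values are scaled between buffer-only and 29 nM porcine relaxin, and EC50s come from standard Hill equation fits.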
Giardia kill – Giardia lamblia killing. Giardia lamblia trophozoite viability. activity change, % at 7.66 µM, hits read low. hit rate 0.15% among 340,000. AID 540267; in the data active = activity change below about -80%; inconclusive = between about -30% and that limit;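 also: parasites exposed to compound for two days anaerobically before the ATP read; % is scaled to controls: 0 for no effect and ±100 for the full control effect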
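Killing of trophozoites was scored by loss of ATP luminescence after a 48 hrs anaerobic exposure to compounds at 37 deg C, using 100 cells per well.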
IL-2 act – activates IL-2 in a cell-based reporter assay | IL-2 activation reporter assay, cell-based qHTS; stimulated with anti-CD3/CD4/CD28 beads; in transgenic mouse T cells | activation, % (series mostly up to about 46 µM) | hit rate 0.065% among 360,000 | AID 652025; in the data active = activation above about 50%; inconclusive = mostly about 30% to 49%; also: 0% is about no effect
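First, unstimulated transgenic mouse T cells were exposed to compound for 60 min. Next, anti-CD3/anti-CD4-coated beads with anti-CD28 were added. Finally, after 18 h at 37 degrees C, EGFP and DsRed were imaged.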
NPSR antag – antagonists of human neuropeptide S receptor cAMP signaling. Q6W5P4. CHO-NPSR cells, cAMP TR-FRET, antagonist mode. Potency, µM (highest dose often 38.3 µM), without a hit: at the top dose activity change, negative = inhibition, most hits filed as inhibitors. hit rate 1% among 220,000. AID 1461; also: potency is read from the fitted curve at half-maximal effect; % is scaled to controls: 0 for no effect and ±100 for the full control effect; nearly all actives have a fitted effect of over 50% in size
Target sequence (Q6W5P4 whole entry, looked up): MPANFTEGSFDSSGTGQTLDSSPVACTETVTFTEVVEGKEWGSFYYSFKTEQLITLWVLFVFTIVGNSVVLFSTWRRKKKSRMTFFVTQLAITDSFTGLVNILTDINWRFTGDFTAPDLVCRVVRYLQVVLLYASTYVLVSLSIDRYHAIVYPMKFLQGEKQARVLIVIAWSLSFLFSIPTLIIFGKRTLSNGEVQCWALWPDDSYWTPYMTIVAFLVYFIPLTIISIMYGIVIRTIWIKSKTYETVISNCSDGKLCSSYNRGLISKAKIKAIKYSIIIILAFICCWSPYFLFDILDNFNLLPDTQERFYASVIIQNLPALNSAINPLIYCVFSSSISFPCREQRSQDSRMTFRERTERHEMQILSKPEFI
RXFP1 antagonist – antagonists of human relaxin receptor RXFP1; HEK293-RXFP1, relaxin-stimulated cAMP HTRF, 30 min; active compounds read low; activity change, negative = inhibition, % at 57.5 µM; hit rate 0.59% among 350,000; AID 1259400;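 active = activity change of -60% or lower, but not beyond a set lower limit; inconclusive = change between -60% and -40%, or beyond the set limit; inactive = change above -40%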; also: % is scaled to controls: 0 for no effect and ±100 for the full control effect
Active calls of the source: *; ? = inconclusive; nt = no result given; ! = repeats disagree; [ ] = another dose, or the depositor's remark. Hits are enriched below; roughly 1.9% of the tested compounds scored in any of these assays. Unless noted, calls follow the shape of the dose curve; as a rule, active = well fitted curve in the direction sought with a large enough effect; inconclusive = small, poorly fitted or top-dose-only effect, or another doubt; inactive = no such curve, though single readings can be large; an effect the other way counts as inactive or inconclusive.

SMILES	BRCA1 expr act	RXFP1 agonist	Giardia kill	IL-2 act	NPSR antag	RXFP1 antagonist
COc1ccc2ccccc2c1/C=N/Nc1cccc(C(=O)O)c1	3.5µM*	13%	-6	1	nt	-13
O=C(Nc1cccc2c1CCCC2)c1ccc(Cl)c([N+](=O)[O-])c1	-54%	-1%	6	-1	-28%	-70*
CC(C)(CC(=O)O)CC(=O)N1CCN(c2nc3ccc(Cl)cc3s2)CC1	49%	0%	-19	-3	nt	-3
Cc1ccccc1OCC(=O)N/N=C/c1ccc([N+](=O)[O-])o1	-80%	1%	-93*	0	-2%	3
COc1ccc(CNC(=O)c2cc(S(=O)(=O)N3CCOCC3)cn2C)cc1	1%	4%	-3	2	nt	1
O=C(Nc1cccc2ccccc12)c1ccc([N+](=O)[O-])o1	-81%	-1%	-98*	-1	nt	15
O=C(/C=C/c1cn(CC(O)CN2CCCCCC2)c2ccccc12)c1ccc(Br)cc1 (configuration not stated)	-13%	3%	nt	nt	nt	nt
Cc1cc(/C=C2/NC(=O)N(c3ccccc3)C2=O)c(C)n1-c1cccnc1	1.3µM*	-1%	-21	-5	-13%	-13
COc1ccc(-c2csc(NC(=O)COC(=O)C3=COCCO3)n2)cc1	5µM*	0%	-7	0	8%	10
CCn1c(SCC(=O)NC(=O)NCc2ccco2)nc2sc(C)c(C)c2c1=O	-10%	-3%	-5	0	-2%[46.1 µM]	-69*
O=[N+]([O-])c1ccc(-c2cc3ccccc3[nH]2)cc1	34%	nt	nt	nt	nt	nt
CC(C)(C)c1ccc(NC(=O)C2=CC=CN3CCS(=O)(=O)N=C23)cc1	10µM*	3%	-16	0	nt	0
O=C(NCC1CCCO1)Nc1cccc(Cl)c1 (configuration not stated)	62%	1%	1	-2	-6%[46.1 µM]	-9
CCOc1ccc2nc(NC(=O)c3nc(SCc4ccccc4F)ncc3Cl)sc2c1	nt	0%	nt	nt	nt	nt
Cc1nn(C)c(C)c1CNC(=O)Nc1ccc(Cl)cc1	6.3µM*	-3%	-11	0	21%	-8
O=C(NCC(c1cccs1)N1CCOCC1)c1cc(=O)[nH]c2ccccc12 (configuration not stated)	-1%	1%	-9	0	nt	-77*
Cc1cccc(C(=O)NNC(=O)c2cccc(C)c2)c1	20%	0%	2	0	14%	9
CCCN1CNc2c(c(=O)[nH]c(=S)n2CCc2ccc(OC)cc2OC)C1	19%	nt	?	nt	nt	nt
COc1ccc(Nc2ncnc3c2nc2n3CCCCC2)cc1	10µM*	8%	nt	nt	nt	nt
CCc1ccc(C(=O)c2cn(Cc3ccccc3)c3cc(OC)c(OC)cc3c2=O)cc1	nt	-1%	nt	nt	nt	-13
CSc1nc2ccc3nc(NC(=O)c4ccc(Cl)s4)sc3c2s1	-24%	0%	-12	0	-14%[46.1 µM]	nt
CC(N=c1ccccn1C(=O)Nc1ccc(F)cc1)c1ccco1 (configuration not stated)	25%	2%	-1	-3	12%[46.1 µM]	-2
CC(=O)c1cccc(NC(=O)Nc2ccc3c(c2)N(C)C(=O)CS3)c1	-3%	1%	4	2	-6%[46.1 µM]	-72*
CCOC(=O)c1ccc2nc(C)cc(Nc3ccc(OC(C)C)cc3)c2c1	-20%	3%	nt	nt	nt	nt
CCOC(=O)c1sc2nc3c(SCCC(=O)O)cc(C(=O)c4cc(OC)ccc4O)cn3c(=O)c2c1C	-4%	2%	-28	0	10µM*	0
Cn1c(SCc2ccc(F)cc2)nnc1-c1ccccn1	4.5µM*	0%	-4	1	-3%[46.1 µM]	-2
C=CCc1ccc(OCC(O)COc2ccc(CC=C)cc2OC)c(OC)c1	-42%	-5%	10	-3	-19%[46.1 µM]	-69*
CSc1ccc(/C=C2\C=C(C(O)c3ccc(SC)cc3)c3ccccc32)cc1 (configuration not stated)	0%	nt	nt	nt	nt	nt
CN(C)c1ccc(NC(=O)C2C3C=CC(C3)C2C(=O)O)cc1 (configuration not stated)	-28%	-15%	-21	-2	nt	-119*
CCCCCCCCCCCCCC(=O)Nc1ccc(/C=C/c2ccnc3ccccc23)cc1	2%	nt	nt	nt	nt	nt

High-throughput results from PubChem.
